# Measurements from PubChem BioAssay (NCATS).
# Several values for one entry are separate records, joined by “and”; a condition that tells them apart may be missing. Equal entries are not always repeated. Results filed as inconclusive are left out. Activity calls are given as the source filed them. Calls come from the whole dose curve.
# Assay: Primary qHTS to identify inhibitors of SARS-CoV-2 cell entry (AID 1645846); note: nearly all actives have a fitted effect of over 45% in size
# Settings: SARS-CoV-2 pseudovirus cell entry assay, luminescence; activity change, negative = inhibition: at 57.1 µM (top of the series) unless noted; series mostly up to 57.1 µM
# Summary of the method: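 Entry measured by luciferase signal 48 h after adding SARS-CoV-2-S pseudotyped MLV particles to HEK293-ACE2 cells preincubated 1 h with compounds. Normalisation: bald particles and spike particles.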
# Potency is the fitted concentration of half-maximal effect.
SMILES,"activity change, negative = inhibition",Potency
N/C(=N\N=C\c1ccc(Cl)cc1)N/N=C/c1ccc(Cl)cc1,-80.5%,
CC[N+](CC)(CC)CCOC(=O)C(C1CCCC1)C1CCCC1,-6.21%,
COc1ccccc1N1CCN(CC(O)COc2cccc3ccccc23)CC1 (centres undefined),-24.9% and -27.1%,
C[C@H]1C[C@H]2[C@@H]3CCC4=CC(=O)C=C[C@]4(C)[C@@]3(Cl)[C@@H](O)C[C@]2(C)[C@@]1(O)C(=O)CO,,inactive
COc1ccnc2c1CCCCC2S(=O)c1nc2ccccc2[nH]1 (centres undefined),-18.8%,
Clc1ccc(C(Cn2ccnc2)OCc2c(Cl)cccc2Cl)c(Cl)c1 (centres undefined),,31.6 µM (active)
CCOc1ccccc1C(N)=O,,inactive
Nc1ccc2cc3ccc(N)cc3nc2c1,,7.94 µM (active)
CN(C)CC/C=C1\c2ccccc2Sc2ccc(Cl)cc21,,20 µM (active)
CCOC(=O)c1ccc(OC(=O)CCCCCN=C(N)N)cc1,,inactive
CC[C@H]1CN2CCc3cc(OC)c(OC)cc3[C@@H]2C[C@@H]1C[C@H]1NCCc2cc(OC)c(OC)cc21,,1.26 µM (active)
CCCc1nc(C)c2c(=O)[nH]c(-c3cc(S(=O)(=O)N4CCN(CC)CC4)ccc3OCC)nn12,-31% and -14%,
Oc1c(Cl)cc(Cl)c(Cl)c1Cc1c(O)c(Cl)cc(Cl)c1Cl,,3.16 µM (active)
CN1CC(=O)N2[C@H](c3ccc4c(c3)OCO4)c3[nH]c4ccccc4c3C[C@@H]2C1=O,-9.6%,inactive
CC1=C(CC(=O)O)c2cc(F)ccc2/C1=C\c1ccc(S(C)=O)cc1 (centres undefined),,inactive
CC(=O)OCC(=O)[C@@]1(O)CC[C@H]2[C@@H]3CCC4=CC(=O)C=C[C@]4(C)[C@H]3[C@@H](O)C[C@@]21C,,inactive
CN(C)c1ccc(C(=C2C=CC(=[N+](C)C)C=C2)c2ccc(N(C)C)cc2)cc1,,2.24 µM (active) and 2.51 µM (active)
O=C(O)CCc1nc(-c2ccccc2)c(-c2ccccc2)o1,2.68%,
O=C1O[C@H]([C@@H](O)CO)C(O)=C1O,,inactive
CCOC(=O)[C@H](CCc1ccccc1)N[C@H]1CS[C@H](c2cccs2)CN(CC(=O)O)C1=O,-4.69%,inactive
CCCCc1ccc2nc(NC(=O)OC)[nH]c2c1,-63.3%,
CCC(CN)=C(c1ccccc1)c1ccccc1,2.6%,
